Source: PubChem BioAssay (NCATS)
Where “and” joins values, the source holds several entries; their conditions need not be identical. Identical values can stand only once. Records with an inconclusive call do not appear. Calls of active or inactive are those of the source. Unless noted, calls come from the whole dose curve; as a rule, active = well fitted curve in the direction sought with a large enough effect; inconclusive = small, poorly fitted or top-dose-only effect, or another doubt; inactive = no such curve, though single readings can be large; an effect the other way counts as inactive or inconclusive.

Experiments:
[1] = KB-8-5-11 P-gp reporter qHTS against the NCATS DSHEA and TCM libraries (AID 1919977); note: 0% is about no effect
Summary of the method: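 P-gp-overexpressing KB-8-5-11 cells (500/well) were plated in colchicine-free DMEM with 10% FBS, attached ~4 h, then exposed to substance titrations for ~72 h at 37C. Viability was read by CellTiter-Glo luminescence.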

[2] = Cell Viability - BJ (AID 421; calls by dose curve;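 note: potency is the fitted concentration of half-maximal effect; cells exposed to compound for 40 hours at 37 °C before readout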); settings: BJ fibroblast viability, qHTS
Summary of the method: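 Normal human BJ foreskin fibroblasts, 1500/well in complete medium, treated 40 hr at 37 °C. Cellular ATP by CellTiter-Glo luminescence; normalized to DMSO and 100 uM tamoxifen, AC50 from Hill fit.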

[3] = Cell Viability - HepG2 (AID 433; calls by dose curve;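 note: potency is the fitted concentration of half-maximal effect; cells exposed to compound for 40 hours; potency for ATP loss meaning cytotoxicity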); settings: qHTS
Summary of the method: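 HepG2 hepatocellular carcinoma cells (1500/well) were treated with compounds for 40 h at 37 °C in complete medium; intracellular ATP was read by CellTiter-Glo luminescence. Data were normalized to DMSO and 100 uM tamoxifen, and AC50 came from Hill fits.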

[4] = Cell Viability - MRC5 (AID 434; calls by dose curve;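 note: potency is the fitted concentration of half-maximal effect; cells exposed to compound for 40 hours at 37 °C; potency reflects cytotoxicity seen as loss of intracellular ATP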); settings: MRC5 lung fibroblast viability, qHTS
Summary of the method: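 AC50 values come from Hill-equation fits of intracellular ATP loss, measured by CellTiter-Glo luminescence. Normal lung fibroblasts (MRC5) had 40 hr compound treatment at 37 C, normalized between DMSO and 100 uM tamoxifen.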

[5] = Cell Viability - N2a (AID 540); settings: N2a mouse neuroblastoma cell viability; at 92.2 µM (top of the series);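 note: plate controls were DMSO alone for no effect and tamoxifen control for full effect; nearly all actives have a fitted effect of over 45% in size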
Summary of the method: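 N2a mouse neuroblastoma, 1500 cells/well, 5 hr settle; compound 40 hr, 37 °C; CellTiter-Glo 20 min RT; luminescence; Hill-fit AC50.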

[6] = Cell Viability - HUV-EC-C (AID 542);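 note: cells exposed to compound for 40 hours; % is set by controls: 0 for no effect and ±100 for the full control effect; nearly all actives have a fitted effect of over 35% in size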
Summary of the method: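 Luminescent ATP read-out (CellTiter-Glo, 20 min room temperature) after 40 hr compound treatment of HUV-EC-C cells at 37 °C. Concentration-response data fitted with the standard Hill equation to give AC50; tamoxifen and doxorubicin served as positive controls.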

[7] = Cell Viability - SH-SY5Y (AID 544); settings: SH-SY5Y neuroblastoma cell viability; viability change, negative = cytotoxic: at 92.2 µM (top of the series);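 note: cells exposed to compound for 40 hours; nearly all actives have a fitted effect of over 55% in size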
Summary of the method: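 SH-SY5Y, 1500 cells/well, 5 hr pre-incubation 37 °C; cpd 40 hr 37 °C; CellTiter-Glo 20 min RT; luminescence (ATP) read. qHTS concentration-response, Hill fit → AC50. Tamoxifen, doxorubicin as positive controls.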

[8] = Cell Viability - Renal Proximal Tubule (AID 545); settings: renal proximal tubule cells viability; at 91.7 µM (top of the series), primary cells of rat origin unless noted;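 note: cells exposed to compound for 40 hours; nearly all actives have a fitted effect of over 40% in size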
Summary of the method: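 Primary rat renal proximal tubule cells (1000/well) were treated with compounds for 40 hr at 37 °C in complete medium. Intracellular ATP was measured by CellTiter-Glo luminescence, and AC50 values came from Hill-equation fits of concentration-response data.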

[9] = Cellular Toxicity (caspase-3) Jurkat (AID 655); settings: Jurkat caspase-3 activation, luminescence, DMSO = 0%, tamoxifen = 100%; at 92.2 µM (top of the series);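 note: cells exposed to compound for 16 h at 37 °C before reading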
Summary of the method: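 Jurkat cells (5000/well) in complete medium were treated with compounds for 16 hr at 37 °C, then Caspase-Glo 3/7 luminescence was read after 20 min at room temperature. Data normalized to DMSO (basal) and 100 uM tamoxifen (100%); AC50 from Hill fit.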

[10] = Cellular Toxicity (caspase-3) HUV-EC-C (AID 656)
Summary of the method: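 HUV-EC-C endothelial cells, 1000/well, were pre-incubated 5 hr at 37°C, then exposed to compounds for 16 hr at 37°C. Caspase-Glo 3/7 luminescence was read after 20 min at room temperature. AC50 came from Hill fits, normalized to DMSO and 100 uM tamoxifen.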

[11] = Cellular Toxicity (caspase-3) SHSY5Y (AID 657)
Summary of the method: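 SH-SY5Y human neuroblastoma cells (1500/well) were treated with compounds for 16 h at 37 °C, then Caspase-Glo 3/7 luminescence was read after 1 h at room temperature. Data normalized to DMSO and 10 uM staurosporine; AC50 from Hill fits.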

[12] = Cellular Toxicity (caspase-3) BJ (AID 658);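 note: 0% = DMSO basal and 100% = 10 µM staurosporine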
Summary of the method: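 Caspase-Glo 3/7 luminescence, read 1 hr after reagent at room temperature, in normal BJ fibroblasts exposed 16 hours at 37 °C. AC50 values from Hill-equation concentration-response, scaled between DMSO basal and 10 uM staurosporine as 100%.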

[13] = Cellular Toxicity (caspase-3) MRC-5 (AID 659);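 note: 0% = DMSO basal and 100% = 10 µM staurosporine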
Summary of the method: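 Luminescent Caspase-Glo 3/7 read-out (1 h, room temperature) after a 16 h, 37 °C compound exposure of MRC-5 lung fibroblasts at 1500 cells/well. Concentration-response AC50 from Hill equation; 0% DMSO, 100% 10 uM staurosporine.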

[14] = Cellular Toxicity (caspase-3) SK-N-SH (AID 661);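 note: 0% = DMSO basal and 100% = 10 µM staurosporine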
Summary of the method: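 Luminescent Caspase-Glo 3/7 read-out after 16 hr compound exposure of SK-N-SH neuroblastoma cells at 37 °C. Signal increase normalized to DMSO (basal) and 10 uM staurosporine (100%); AC50 from Hill equation fits of qHTS concentration-response data.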

[15] = Cellular Toxicity (caspase-3) H-4-II-E (AID 663);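 note: cells exposed to compound for 16 hr before readout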
Summary of the method: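 Caspase 3/7 activation measured by luminescent aminoluciferin substrate cleavage after 16 hr compound treatment of H-4-II-E cells in complete medium. Increase normalized between DMSO (basal) and 100 uM tamoxifen (100%); Hill-equation AC50 from concentration-response.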

[16] = Cellular Toxicity (caspase-3) Renal Proximal Tubule (AID 667); settings: renal proximal tubule cells; at 91.7 µM (top of the series), primary cells freshly taken from rat, solvent-only wells 0%, staurosporine 100% unless noted;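 note: cells exposed to compound for 16 hours at 37 °C before detection; 0% = DMSO basal and 100% = 10 µM staurosporine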
Summary of the method: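 Primary rat proximal tubule cells, 1000/well, 5 h plating at 37 °C, then compound 16 h at 37 °C. Caspase-Glo 3/7 reagent, 1 h RT, luminescence. Normalized to DMSO (basal) and 10 uM staurosporine (100%); Hill-fit AC50.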

[17] = qHTS Assay for Identification of Small Molecule Inducers of Hypoxia Response (AID 2120; active = well fitted curve in the direction sought with a large enough effect in the signal ratio, with a control signal flat, not every such curve was filed as active; the % refers to the signal ratio; note: 0% is about no effect)
Summary of the method: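 Read-out: CCF4 FRET emission ratio 460nm/530nm (excitation 405nm), converted to %Activity, with AC50 fitted across a compound titration. ME-180 cells carried an HRE-driven beta-lactamase reporter; compound exposure 17 h, 37 degrees C.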

[18] = qHTS assay for small molecule agonists of the antioxidant response element (ARE) signaling pathway measured by Nrf2-dependant transcriptional activity - cell viability counter screen (AID 720653; active = well fitted curve in the direction sought with a large enough effect in the repeat runs; an effect the other way counts as inactive or inconclusive; note: % is set by controls: 0 for no effect and ±100 for the full control effect); settings: ARE-bla HepG2 viability, CellTiter-Glo ATP luminescence, 16 h; hits give low values
Summary of the method: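 Cytotoxicity counter screen: intracellular ATP quantified by CellTiter-Glo luminescence in the same ARE-bla HepG2 plates, after 16 h compound exposure and a 2 h beta-lactamase substrate step.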

[19] = qHTS assay for cell viability of HEK293 cells (AID 743288); settings: ATP luminescence (CellTiter-Glo), 18 h; max response: hits give low values; note: % is set by controls: 0 for no effect and ±100 for the full control effect; nearly all actives have a fitted effect of over 50% in size
Summary of the method: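 After 18 h compound exposure at 37 C, parental HEK293 cells (2,000/well) are lysed with CellTiter-Glo and luminescence is read following 30 min at room temperature.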

[20] = qHTS assay for cell viability of the p53RE-bla HCT-116 cell line (AID 743292); note: % is set by controls: 0 for no effect and ±100 for the full control effect; nearly all actives have a fitted effect of over 55% in size
Summary of the method: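 After plating at 4,000 cells per well and a 5 h rest at 37 C, HCT-116 cells carrying p53RE-bla received test chemicals in DMSO. Sixteen hours later at 37 C, CellTiter-Glo was added and luminescence recorded following 30 min at room temperature.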

CCCCCC/C=C/CCCCCCCCCC(=O)O
inactive: Potency [1]

CCCCCCCCCCCCCC(=O)O
inactive: Potency [1]

CC(C)=CCC[C@](C)(O[C@@H]1O[C@H](CO)[C@@H](O)[C@H](O)[C@H]1O)[C@H]1CC[C@]2(C)[C@@H]1[C@H](O)C[C@@H]1[C@@]3(C)CC[C@H](O[C@@H]4O[C@H](CO)[C@@H](O)[C@H](O)[C@H]4O[C@@H]4O[C@H](CO)[C@@H](O)[C@H](O)[C@H]4O)C(C)(C)[C@@H]3CC[C@]12C
inactive: Potency [1]

COc1ccc(C(=O)O)cc1
inactive: Potency [1]

C=CC(N)=O
inactive: Potency [2] > 92 µM | Potency [3] > 92 µM | Potency [4] > 92 µM | activity change, negative = cytotoxicity [5] 1.31% and 7.69% | Potency [6] | Potency [7] | activity change, negative = cytotoxicity [8] 6.17% and -0.476% | caspase-3 activation [9] 0.421% and 0.897% | outcome [10] | outcome [11] | outcome [12] | outcome [13] | outcome [14] | outcome [15] | caspase-3 activation [16] 6.41% and -1% | outcome [17] | max response [18] -3.97% and 4.84% and 3.74% | max response [19] -9.64% and 2.95% and 5.31% | Potency [20]

Nc1ccccc1Cl
inactive: Potency [2] > 92 µM | Potency [3] > 92 µM | Potency [4] > 92 µM | activity change, negative = cytotoxicity [5] 0.502% | Potency [6] | Potency [7] | activity change, negative = cytotoxicity [8] 6.03% | caspase-3 activation [9] -0.675% | outcome [10] | outcome [11] | outcome [12] | outcome [13] | outcome [14] | outcome [15] | caspase-3 activation [16] 2.73% | outcome [17] | max response [18] 8.24% | max response [19] -8.45% | Potency [20]

CC(C)(C)OOC(C)(C)C
inactive: Potency [2] > 92 µM | Potency [3] > 92 µM | Potency [4] > 92 µM | activity change, negative = cytotoxicity [5] -8.54% | Potency [6] | Potency [7] | activity change, negative = cytotoxicity [8] -8.32% | caspase-3 activation [9] 0.243% | outcome [10] | outcome [11] | outcome [12] | outcome [13] | outcome [14] | outcome [15] | caspase-3 activation [16] 11.1% | outcome [17] | max response [18] -1.66% | max response [19] 1.9% | Potency [20]

Clc1cccc(C(Cl)(Cl)Cl)n1
inactive: Potency [2] > 92 µM | Potency [3] > 92 µM | Potency [4] > 92 µM | activity change, negative = cytotoxicity [5] -3.54% | Potency [6] | Potency [7] | activity change, negative = cytotoxicity [8] -6.77% | caspase-3 activation [9] -0.503% | outcome [10] | outcome [11] | outcome [12] | outcome [13] | outcome [14] | outcome [15] | caspase-3 activation [16] 4.49% | outcome [17] | max response [18] 1.86% and -5.38% | max response [19] 8.34% and -7.37% | Potency [20]

Brc1ccccc1
inactive: Potency [2] > 92 µM | Potency [3] > 92 µM | Potency [4] > 92 µM | activity change, negative = cytotoxicity [5] -4.7% | Potency [6] | Potency [7] | activity change, negative = cytotoxicity [8] -2.95% | caspase-3 activation [9] -1.45% | outcome [10] | outcome [11] | outcome [12] | outcome [13] | outcome [14] | outcome [15] | caspase-3 activation [16] -10.7% | outcome [17] | max response [18] -10.2% and 1.06% | max response [19] 3.06% and -4.67% | Potency [20]

C[C@]12CC[C@H]3[C@@H](CCC4=CC(=O)CC[C@@]43C)[C@@H]1CC[C@@H]2O
inactive: Potency [2] > 92 µM | Potency [3] > 92 µM | Potency [4] > 92 µM | activity change, negative = cytotoxicity [5] -5.73% | Potency [6] | Potency [7] | activity change, negative = cytotoxicity [8] -15.1% [at 91.7 µM] | caspase-3 activation [9] 4.38% | outcome [10] | outcome [11] | outcome [12] | outcome [13] | outcome [14] | outcome [15] | caspase-3 activation [16] -4.12% [at 91.7 µM] | outcome [17] | max response [18] -2.92% | max response [19] -9.57% | Potency [20]
